In the library only some 3.2% were active in any assay of this set; here they are far more common.
GDH-TPI counter-1: GDH-TPI coupled enzyme inhibition counter-screen; GDH-TPI coupled enzyme counterscreen, NADH absorbance; inhibition, % at 4.8 µM; actives 1.2% (n = 360,000); AID 588335; in the data active = inhibition above about 30%;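 also: 0% = DMSO wells and 100% = wells lacking the enzyme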
FBA Mtb inh: Mtb fructose-bisphosphate aldolase inhibition; actives 2.3% (n = 360,000); purified M. tuberculosis FBA, fluorescence read-out; inhibition, % at 1 µM; AID 588726; in the data active = inhibition above about 27%;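 also: 0% = vehicle and 100% = reference inhibitor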
PrPC surface inh: reduces human prion protein on the cell surface | P04156 | cell surface PrPC, TR-FRET read-out | inhibition, % at 13.8 µM | actives 0.43% (n = 370,000); in the data active = inhibition above about 24%; also: 0% = median of the test wells and 100% = reference compound wells
Y pestis TopoI: Y. pestis Topo-I inhibition via cleavage products | Y. pestis Topo-I cleavage product accumulation, plate reader | activity, % at 10 µM | actives 0.064% (n = 360,000) | AID 504884; in the data active = activity above about 50%, passing the limit was not always enough
TcdB GH inh: blocks C. difficile toxin B glycohydrolase activity; P18177; TcdB glycohydrolase enzymatic assay, plate reader; inhibition, % at 9.99 µM; actives 0.24% (n = 350,000); AID 652162
Mtb FBA confirm: Mtb FBA inhibition, confirmed | shares compounds with FBA Mtb inh | purified M. tuberculosis FBA, fluorescence read-out | inhibition, % at 1 µM | actives 78% (n = 5,600) | AID 651616; in the data active = inhibition above about 27%;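 also: 0% = vehicle wells and 100% = reference inhibitor wells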
GDH-TPI counter-2: counter-screen for M. tuberculosis FBA inhibitors: GDH-TPI coupled enzyme inhibition; shares compounds with FBA Mtb inh; GDH-TPI coupled enzyme counterscreen, fluorescence; inhibition, % at 1 µM; actives 81% (n = 5,600); AID 652141
* marks the source's active call; other numbers are inactive results. Rule as the data show it, unless noted: active = inhibition above about 10%; inactive = the rest.

`O=C(O)CCC(=O)NN1C(=O)c2ccccc2NC1c1ccc(F)cc1` (configuration not stated) gave GDH-TPI counter-1 2.5, FBA Mtb inh 40.0*, PrPC surface inh -2.7, Y pestis TopoI 2.2, TcdB GH inh 1.0, Mtb FBA confirm 126.6* and GDH-TPI counter-2 95.1*.
`CCNC(=O)C[C@H]1CC[C@H]2[C@@H](COC[C@H](O)CN2C(=O)C2CC2)O1` gave TcdB GH inh -1.1.
Screening O=c1c2ccccc2sc2ccc(NCCCN3CCOCC3)cc12 returned GDH-TPI counter-1 2.2, FBA Mtb inh 7.2, PrPC surface inh -30.7, Y pestis TopoI 2.0 and TcdB GH inh 2.6.
`Cc1ccc2nc(-c3ccc(O)cc3)oc2c1` gave GDH-TPI counter-1 3.7, FBA Mtb inh 65.9*, PrPC surface inh 1.4, Y pestis TopoI 3.5, TcdB GH inh 1.0, Mtb FBA confirm 67.8* and GDH-TPI counter-2 45.8*.
Cc1oc2c(CN3CCOCC3)c(O)ccc2c(=O)c1-c1ccccc1 was read as GDH-TPI counter-1 23.8, FBA Mtb inh 97.8*, PrPC surface inh 4.3, Y pestis TopoI 2.7, TcdB GH inh -0.3, Mtb FBA confirm active and GDH-TPI counter-2 active.
For CCN(CC)C(=O)CN1C(=O)C2(NC(=O)c3ccccc3N2)c2ccccc21 (configuration not stated) the results were GDH-TPI counter-1 6.9, FBA Mtb inh 12.5, PrPC surface inh -0.9, Y pestis TopoI 8.4 and TcdB GH inh 0.5.
For CCNC(=O)Nc1ccc2c(c1)C(=O)N(C)[C@H]1CC[C@H](CC(=O)NCc3ccccc3F)O[C@H]1CO2 the results were TcdB GH inh 1.0.
`Cc1nn(-c2ccccn2)c2c1-c1nc(N)ncc1CC2` gave GDH-TPI counter-1 3.9, FBA Mtb inh 30.4*, PrPC surface inh -4.8, Y pestis TopoI 11.0, Mtb FBA confirm 9.4 and GDH-TPI counter-2 -1.4.
COc1ccc2c3c([nH]c2c1)[C@@H](CO)N(Cc1ccccc1)CC31CN(S(=O)(=O)c2ccc(C)cc2)C1 was read as TcdB GH inh 0.6.
`COc1ccc(-c2ccc(CCC(=O)O)n2CC(C)C)cc1` gave GDH-TPI counter-1 -11.6, FBA Mtb inh 40.9*, PrPC surface inh 5.8, Y pestis TopoI 7.4, Mtb FBA confirm 47.5* and GDH-TPI counter-2 29.8*.
`CC(C)n1c(O)c(N=Nc2ccc(Cl)c(C(=O)O)c2)c2ccccc21` gave GDH-TPI counter-1 11.7, FBA Mtb inh -17.8, PrPC surface inh -4.2, Y pestis TopoI -1.5 and TcdB GH inh -2.0.
O=C(C[C@H]1CC[C@H]2[C@@H](COC[C@@H](O)CN2C(=O)c2ccccc2)O1)NCc1ccc(-c2ccccc2)cc1 was read as TcdB GH inh 0.2.
`CCS(=O)(=O)NCCc1csc(-c2ccc(OC)c(OC)c2)n1` gave GDH-TPI counter-1 11.6, FBA Mtb inh 54.6*, PrPC surface inh -4.1, Y pestis TopoI -2.1, TcdB GH inh 1.6, Mtb FBA confirm -2.7 and GDH-TPI counter-2 -5.0.
`COC(=O)CCCCCCC(=O)Nc1ccc(NC(=O)CCCC[P+](c2ccccc2)(c2ccccc2)c2ccccc2)cc1` gave TcdB GH inh -0.2.
CCc1ccc(-c2cc(C(=O)NCc3ccccn3)c3ccccc3n2)cc1 was read as GDH-TPI counter-1 -1.1, FBA Mtb inh 29.1*, PrPC surface inh -9.4, Y pestis TopoI 34.6, Mtb FBA confirm 88.4* and GDH-TPI counter-2 64.5*.
FC(F)(F)c1cccc(-c2nc3nc(Cl)c(Cl)nc3[nH]2)c1 was read as GDH-TPI counter-1 36.0*, FBA Mtb inh 31.3*, Y pestis TopoI -4.6, TcdB GH inh 1.0, Mtb FBA confirm 34.9* and GDH-TPI counter-2 42.0*.
`COc1ccc(-c2nc(CNS(=O)(=O)c3ccc(OC)c(OC)c3)cs2)cc1` gave GDH-TPI counter-1 9.3, FBA Mtb inh 4.5, PrPC surface inh -0.9, Y pestis TopoI 10.2 and TcdB GH inh -7.9.
Screening COc1ccc(CN(C)C[C@H]2OCCCC[C@@H](C)Oc3ccc(NS(=O)(=O)c4ccc(Cl)cc4)cc3C(=O)N([C@H](C)CO)C[C@H]2C)cc1 returned TcdB GH inh 1.0.
Screening O=[N+]([O-])c1ccc2c(c1)nc1n2CCSC1 returned GDH-TPI counter-1 14.3, FBA Mtb inh 34.6*, PrPC surface inh -13.6, Y pestis TopoI 5.7, TcdB GH inh -0.1, Mtb FBA confirm 6.2 and GDH-TPI counter-2 -6.2.
CCCC#Cc1cnc2c(c1)C(=O)N([C@H](C)CO)C[C@H](C)[C@H](CN(C)C(=O)CCN1CCCCC1)O2 was read as TcdB GH inh -1.2.
`O=C(c1cc(-c2ccco2)nc2ccccc12)N1CCN(Cc2ccccc2)CC1` gave GDH-TPI counter-1 0.0, FBA Mtb inh 49.7*, PrPC surface inh 13.1, Y pestis TopoI 30.0, TcdB GH inh 3.5, Mtb FBA confirm 137.8* and GDH-TPI counter-2 147.7*.
`COc1ccc(NC(=O)N[C@H]2CC[C@H](CCNC(=O)c3ccccc3F)O[C@@H]2CO)cc1` gave TcdB GH inh -0.7.
NS(=O)(=O)c1ccc(CCNC(=O)c2cc(-c3ccccc3)nc3ccccc23)cc1 was read as GDH-TPI counter-1 6.6, FBA Mtb inh 1.9, PrPC surface inh -8.8 and Y pestis TopoI -10.4.
Screening O=C(C[C@H]1C[C@@H]2c3cc(NC(=O)C4CCOCC4)ccc3O[C@@H]2[C@H](CO)O1)NCc1ccccn1 returned TcdB GH inh -0.6.
For O=C(C[C@@H]1C=C[C@H](NC(=O)c2cccc(F)c2)[C@H](CO)O1)NCc1ccccc1 the results were TcdB GH inh 0.7.
Screening c1ccc2[nH]c(-c3ccnc4ccccc34)nc2c1 returned GDH-TPI counter-1 25.1, FBA Mtb inh 45.2*, PrPC surface inh -3.8, Y pestis TopoI -10.4, Mtb FBA confirm 119.0* and GDH-TPI counter-2 86.8*.
Screening COC(=O)Cc1ccc(OCc2ccc(Cl)nc2)cc1 returned GDH-TPI counter-1 -5.0, FBA Mtb inh 53.3*, PrPC surface inh -2.3, Y pestis TopoI 5.7, TcdB GH inh 0.6, Mtb FBA confirm 147.9* and GDH-TPI counter-2 102.3*.
For Cc1cc(=O)oc2c3c(cc(OCC(=O)NC4CC4)c12)OC(C)(C)CC3 the results were GDH-TPI counter-1 1.0, FBA Mtb inh 74.5*, PrPC surface inh -2.2, Y pestis TopoI -0.4, TcdB GH inh 0.8, Mtb FBA confirm 52.3* and GDH-TPI counter-2 28.9*.
For O=C(C[C@@H]1C[C@@H]2c3cc(NC(=O)NC4CCCC4)ccc3O[C@@H]2[C@H](CO)O1)NCCc1ccccc1 the results were TcdB GH inh 0.6.
